LEDGF integ inh – blocks HIV-1 LEDGF/p75-dependent DNA integration; TR-FRET IN-LEDGF/p75 DNA integration, Eu/Cy5; inhibition, % at 3.7 µM; 0.64% of 370,000 active; AID 743269;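 active = inhibition above the screen-wide mean plus 3 SD, cut at about 13% in these data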;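 note: signal is the Cy5 over europium emission ratio at 671 and 618 nm; 0% = plate median of compound wells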
MBD2 DNA inh – blocks human MBD2 binding to methylated DNA; TR-FRET, MBD2 binding to methylated oligonucleotide; Q9UBB5; 0.31% of 370,000 active; AID 686964; inhibition, % at 4.4 µM; in the data active = inhibition above about 13%
Target sequence (Q9UBB5 whole entry, looked up): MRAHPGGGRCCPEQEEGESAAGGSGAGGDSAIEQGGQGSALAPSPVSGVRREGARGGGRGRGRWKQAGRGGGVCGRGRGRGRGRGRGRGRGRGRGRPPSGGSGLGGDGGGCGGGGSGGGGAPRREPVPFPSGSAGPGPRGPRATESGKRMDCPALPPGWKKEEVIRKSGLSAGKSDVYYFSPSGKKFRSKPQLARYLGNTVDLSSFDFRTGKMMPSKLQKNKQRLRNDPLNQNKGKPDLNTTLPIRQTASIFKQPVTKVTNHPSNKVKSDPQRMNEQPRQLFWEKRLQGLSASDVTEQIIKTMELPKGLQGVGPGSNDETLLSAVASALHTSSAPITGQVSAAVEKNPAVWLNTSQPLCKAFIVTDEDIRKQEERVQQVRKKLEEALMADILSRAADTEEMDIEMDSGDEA
UHRF1 binding – UHRF1 methyl-DNA binding inhibition; Q96T88; inhibition, % at 4.4 µM; UHRF1 binding to methylated oligo, TR-FRET; AID 687016; 0.75% of 370,000 active; in the data active = inhibition above about 21%;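 note: UHRF1 SRA domain binding a hemimethylated CpG hairpin DNA probe; 0% = median of test compound wells and 100% = reference inhibitor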
PG9 Ab binder – PG9 antibody binding by small molecule; inhibition, % at 6.7 µM; TR-FRET gp120-PG9 antibody binding; 0.43% of 360,000 active; in the data active = inhibition above about 8.5%
rCAG RNA binder – molecules binding r(CAG) RNA repeats | 1.3% of 370,000 active | AID 651821 | inhibition, % at 3 µM | r(CAG) RNA repeat, TO-PRO-1 dye displacement fluorescence;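 active = inhibition above the plate cutoff, the mean of all test compounds on that plate plus 3 SD, cut at about 35% in these data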;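 note: 0% = DMSO alone and 100% = 100 µM mitoxantrone as full dye displacement; higher means more dye released from RNA so lower well fluorescence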
DNMT1 inh – inhibitors of human DNMT1; P26358; DNMT1 molecular beacon, Hinp1I cleavage, fluorescence; inhibition (reported as % activation of signal), % at 10 µM; 0.83% of 360,000 active; in the data active = inhibition above about 50%
rCAG binder conf – r(CAG) RNA repeat binding, confirmation. shares compounds with rCAG RNA binder. TO-PRO-1 dye displacement fluorescence. inhibition, % at 3 µM. 70% of 4,300 active. AID 652065;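 active = inhibition above a per-plate cutoff, the mean inhibition of sample wells plus 3 SD, cut at about 35% in these data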;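 note: loss of TO-PRO-1 fluorescence as compound displaces dye from 1x1 AA loop RNA; 0% = DMSO only wells and 100% = 100 µM mitoxantrone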
DNA CAG counter – disrupts DNA CAG TO-PRO-1 complex, flagging rCAG hits; shares compounds with rCAG RNA binder; d(CAG) DNA oligo TO-PRO-1 dye displacement, fluorescence; inhibition, % at 3 µM; 94% of 4,300 active; AID 652068;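 active = inhibition above its plate's cutoff, the mean test-well inhibition plus 3 SD, cut at about 4.8% in these data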;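 note: 0% = DNA dye mix with DMSO and 100% = 100 µM mitoxantrone; hits displace the dye from DNA and so lower well fluorescence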
The depositor's hits bear a star; nt = no result given. An excerpt weighted towards active compounds, which were near 3.5% of everything screened.

SMILES	LEDGF integ inh	MBD2 DNA inh	UHRF1 binding	PG9 Ab binder	rCAG RNA binder	DNMT1 inh	rCAG binder conf	DNA CAG counter
Cc1cc(-c2n[nH]c(=S)n2N=Cc2ccc(-c3ccccc3)cc2)n[nH]1	-1	2	1	nt	42*	nt	35*	8.9*
CCCCc1c(-c2ccccc2OC)ncn1Cc1ccc(C)cc1	3	-3	4	-1	-2	nt	nt	nt
O=C(NC1CCCCC1)C1c2ccccc2OCC(=O)N1CCc1c[nH]c2ccccc12 (stereo unspecified)	5	-4	1	0	3	nt	nt	nt
O=C(O)CN1C(=O)/C(=C\c2cc([N+](=O)[O-])ccc2OCc2ccccc2Cl)SC1=S	5	2	-6	-2	86*	19	85*	54*
O=C(/C=C/c1ccco1)NCc1ccc(F)cc1	4	7	3	0	9	-5	nt	nt
CCCc1cc(=O)[nH]c(SCC(=O)Nc2cc(S(=O)(=O)N(CC)c3ccccc3)ccc2Cl)n1	-1	0	0	2	60*	-10	56*	20*
COC(=O)c1sc(N2C(=O)C(O)=C(C(=O)c3ccc(C)o3)C2c2ccc(OC)c(OC)c2)nc1C (stereo unspecified)	-1	-1	0	0	37*	-4	36*	9.9*
C=CCn1c(SCC(=O)N2N=C(c3ccco3)CC2c2ccco2)nnc1-c1ccncc1 (stereo unspecified)	-3	0	-2	0	-4	2	nt	nt
COc1ccc(C2=NOC(Cn3nc(-c4ccccc4C)cc3C(=O)O)C2)cc1 (stereo unspecified)	2	4	4	-2	39*	5	19	5.0*
CCOC(=O)c1nc2sc3c(c2c(=O)[nH]1)CCCC3	3	2	2	-1	2	2	nt	nt
O=C(N/N=C1/CC2CCC1C2)c1cc2ccccc2cc1O (stereo unspecified)	-2	4	-1	-5	51*	1	9	4
COc1ccc(N=C2NC(=O)/C(=C/c3ccco3)S2)cc1	12	-2	-3	-4	31	2	nt	nt
N#Cc1ccc(-c2ccco2)nc1SCc1ccccc1	0	0	5	-1	13	-3	nt	nt
O=C(NCc1ccccc1)[C@@H]1CCCN1C(=O)[C@H]1CCCN1C(=O)c1ccccc1F	2	1	0	-1	1	nt	nt	nt
O=C(Cc1ccc(Cl)cc1)Nc1ccc(S(=O)(=O)Nc2cnc3ccccc3n2)cc1	-2	-1	-3	0	63*	-6	59*	23*
O=C(O)CN1C(=O)/C(=C\c2cccc(OCc3ccccc3)c2)SC1=S	4	-2	-7	-2	81*	4	72*	35*
COc1ccc2nc(NC(=O)c3ccc(NS(=O)(=O)c4cccs4)cc3)sc2c1	-1	5	3	0	65*	2	66*	29*
Cc1ccc(S(=O)(=O)SCCCSS(=O)(=O)c2ccc(C)cc2)cc1	-1	0	-1	0	3	2	nt	nt
COCCCNc1nc2ccccc2nc1NS(=O)(=O)c1cc(Cl)ccc1Cl	4	1	-1	-3	50*	-1	48*	15*
Cc1cccc(NC(=S)NNC(=O)COc2ccc(Cl)cc2Cl)c1	-2	0	-1	0	45*	1	33	10*
COc1ccc(-c2nn(-c3ccccc3)cc2/C=N/NC(=O)c2cccc(S(=O)(=O)Nc3ccccc3Cl)c2)cc1	6	4	-1	-3	59*	-15	55*	29*

Bioassay records from PubChem.
